Structures are written as SMILES. Records with an inconclusive call do not appear. Entries that show only a call come without a potency. Calls of active or inactive are those of the source. Calls follow the shape of the dose curve; as a rule, active = well fitted cell-killing curve with a large enough effect in the repeat runs; inconclusive = weak or mixed curves, or effect the other way; inactive = no such curve, though single readings can be large or run the other way.
Potency is read from the fitted curve at half-maximal effect.

This test can be described thus: qHTS assay to identify small molecule agonists of the farnesoid-X-receptor (FXR) signaling pathway - cell viability counter screen (AID 743218). Also: nearly all actives have a fitted effect of over 45% in size. The conditions noted are these: FXR-bla HEK293T viability, CellTiter-Glo luminescence, 16 h; series mostly up to 62.6 µM. An excerpt:
U.S. Tox21 Program National Center for Advancing Translational Sciences [NCATS] NIH Chemical Genomics Center [NCGC] U.S. Environmental Protection Agency [EPA] National Institutes of Environmental Health Sciences [NIEHS] National Toxicology Program [NTP] U.S. Food and Drug Administration [FDA] Tox21 Assay Overview: The farnesoid-X-receptor (FXR), a nuclear hormone receptor, is highly expressed in liver, intestine, kidney and adrenal cortex. Natural ligands of FXR are the bile acids (Cholic acid, Chenodeoxy cholic acid etc). FXR is an important regulator of diverse metabolic pathways, including the bile acid homeostasis, lipid and glucose metabolisms. FXR regulates the expression of target genes by binding either as a monomer or as a heterodimer with the retinoid X receptor (RXR). Numerous studies have reported that FXR exerts protective function during cholestasis, diabetes, liver regeneration, and cancer. To identify compounds that activate FXR signaling, GeneBLAzer FXR-UAS-bla HEK 293T cell line (Invitrogen, Carlsbad, CA) containing a beta-lactamase reporter gene under the control of a UAS response element was used to screen the Tox21 10K compound library. The cytotoxicity of the Tox21 compound library against the FXR-bla cell line was tested in parallel by measuring the cell viability using CellTiter-Glo assay in the same wells.
Tox21 Assay Protocol Summary: FXR-bla cells were dispensed at 5000 cells/5uL/well in 1536-well black wall/clear bottom plates using a Multidrop Combi (Thermo Fisher Scientific, Waltham, MA) dispenser. After the assay plates were incubated at 37 C and 5% CO2 for 5 h, 23 nL of compounds dissolved in DMSO, positive controls or DMSO only was transferred to the assay plate by a Pintool station (Kalypsys, San Diego, CA). The assay plates were incubated at 37C for 16 h. After 1 uL of LiveBLAzerTM B/G FRET substrate was added using a Bioraptr Flying Reagent Dispenser (FRD) workstation (Beckman Coulter, Indianapolis, IN), the plates were incubated at room temperature for 2 h, and fluorescence intensity was measured by an Envision plate reader (PerkinElmer, Shelton, CT). For cell viability readout that measures cytotoxicity, 4uL/well of CellTiter-Glo reagent was added into the assay plates using a Bioraptr FRD. After 30 min incubation at room temperature, the luminescence intensity in the plates was measured using a ViewLux plate reader (PerkinElmer).
For `ClCc1cccc(Cl)c1`, the Potency entry was “inactive”. For `O=C(NC(=O)c1c(F)cccc1F)Nc1ccc(OC(F)(F)C(F)OC(F)(F)F)c(Cl)c1` (stereo not given), the Potency entry is “inactive”. Regarding `CCCCCCCCCC(=O)O[C@H]1CC[C@H]2[C@@H]3CCC4=CC(=O)CC[C@@H]4[C@H]3CC[C@]12C`, the Potency result was “inactive”. To `NC(=O)C(Cl)(Cl)Cl` belongs “inactive”; to `O=C(N[C@H](c1ccccc1)[C@@H]1CN2CCC1CC2)c1c(Cl)ccc(C(F)(F)F)c1Cl`, 70.2 µM (active).

Turning to `CC(=O)C(C)(C)C`, the Potency result is “inactive”. With `CCC(COC(=O)c1cc(OC)c(OC)c(OC)c1)(c1ccccc1)N(C)C` (stereo not given), the Potency entry was “inactive”. As to `O=Cc1ccc2c(c1)OCO2`, the Potency entry was “inactive”. On to `Oc1ccc(Cl)c(Cl)c1Cl`, for which the Potency entry was “inactive”.

As to `C=CC(=O)OC(C)(C)C`, the Potency entry is “inactive”. Turning to `C#CCOC(C(=O)OCCN(C)C)(c1ccccc1)c1ccccc1`, the Potency result was “inactive”. Turning to `O=[N+]([O-])C(Br)(CO)CO`, the Potency result was “inactive”.

`C=CCCl`: the Potency entry was “inactive”. In the case of `O=C(CBr)Nc1ccc(Cl)cc1C(=O)c1ccccc1F`, the Potency entry is “inactive”. On to `CCOP(=O)(OCC)Oc1ccc([N+](=O)[O-])cc1`, for which the Potency result was “inactive”. Regarding `CCOP(=S)(OCC)Oc1cc(Cl)c(Br)cc1Cl`, the Potency entry was “inactive”. As for `BrCC(Br)C1CCC(Br)C(Br)C1` (stereo not given), the Potency entry was “inactive”. For `CC(=O)[C@H]1CC[C@H]2[C@@H]3CC[C@H]4C[C@](C)(O)CC[C@]4(C)[C@H]3CC[C@]12C`, the Potency result was “inactive”.

Consider `Cl/C=C\Cl`, for which the Potency entry was “inactive”. For `O=Cc1ccc(Cl)cc1Cl`, the Potency result is “inactive”. For `O=C(CBr)c1ccccc1`, the Potency result is “inactive”. As for `O=C(O)COc1ccc(Cl)cc1`, the Potency entry was “inactive”. `COc1cc(CC(C)N)cc2c1OCO2` (stereo not given): the Potency result is “inactive”. As for `c1ccoc1`, the Potency entry was “inactive”. To `c1ccc(CN2CCNCC2)cc1` belongs “inactive”; to `CC(C)O.CC(C)O.OCCN(CCO)CCO.OCCN(CCO)CCO.[Ti]`, “inactive”. Regarding `C=COC(C)=O`, the Potency result is “inactive”. Under `COCC(C)N(C(=O)CCl)c1c(C)csc1C` (stereo not given) stands “inactive”. Regarding `ClP(Cl)(Cl)(Cl)Cl`, the Potency entry is “inactive”. Turning to `CC(C)(CCl)C(=O)Cl`, the Potency entry was “inactive”. For the compound `C[C@@H]1CC[C@H]2[C@@H](C)C(=O)O[C@@H]3O[C@@]4(C)CC[C@@H]1[C@]32OO4`, the Potency result was “inactive”. For the compound `O=S(=O)(Cl)c1ccccc1`, the Potency entry was “inactive”.

With `CC(C)(OO)c1ccccc1`, the Potency result is “inactive”.

As to `C=CC(=O)OC`, the Potency result is “inactive”. For `S=C=NCc1ccccc1`, the Potency entry was “inactive”. Regarding `CC[C@H]1C[C@H]2[C@@H]3CCC4=CC(=O)CC[C@@H]4[C@H]3CC[C@]2(C)[C@H]1O`, the Potency result was “inactive”. Turning to `O=C(O)C(F)(F)C(F)(F)C(F)(F)C(F)(F)C(F)(F)C(F)(F)C(F)(F)C(F)(F)C(F)(F)C(F)(F)F`, the Potency entry was “inactive”. Under `Cn1cc[n+](C)c1` (tested in a mixture with another compound) stands “inactive”. Under `CC(C)(Cl)[N+](=O)[O-]` stands “inactive”. Under `CCCCc1c(C)nc(NCC)nc1OS(=O)(=O)N(C)C` stands “inactive”.

These data come from PubChem BioAssay (Tox21).
